Source: PubChem (National Center for Advancing Translational Sciences (NCATS))
MARV entry inh – qHTS for inhibitors of binding or entry into cells for Marburg Virus; actives 1.8% (n = 300,000); Potency, µM (series often up to 37.8 µM), without a hit: top-dose activity change, negative = inhibition, usual class: inhibitors; Marburg virus pseudotyped entry inhibition, cell reporter; AID 540276, 2011; calls by dose curve; tested in HEK293 cells; note: potency is the fitted concentration of half-maximal effect
HCMV inh – qHTS Assay for inhibitors of the human cytomegalovirus (HCMV). HFF cells, HCMV-luciferase reporter, 72 h; hits give low values. activity change, negative = inhibition, % at 57.5 µM. actives 4.5% (n = 410,000). AID 1259415, 2018; in the data active = activity change below about -60%; inconclusive = no clear call, values can overlap the other calls; inactive = above about -39%
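Steps: HFFs plated, 16 h 37C; compounds added; HCMV-luciferase added to MOI 1 PFU/cell; 72 h 37C; OneGlo reagent, 5 min room temperature; luminescence read, normalized to controls.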
HCV inh – qHTS Assay for Inhibitors of Hepatitis C Virus (HCV); Huh7.5.1 HCVcc-Cre infection, luciferase reporter, 44 h; Potency, µM (highest dose often 41.8 µM), without a hit: at the highest dose activity change, negative = inhibition, actives largely listed as inhibitors; actives 3.4% (n = 340,000); active = well fitted inhibition curve with a large enough effect; inconclusive = small, poorly fitted or top-dose-only effect, or another doubt; inactive = no such curve, though single readings can be large or run the other way; note: potency is the fitted concentration of half-maximal effect
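Antiviral activity was scored by luciferase reporter output from cells infected with HCVcc-Cre (~0.5 moi) in presence of compound, 44 h infection period, cells seeded 1,000/well 4 h prior.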
VACV mCherry inh – qHTS for Stage-Specific Inhibitors of Vaccinia Orthopoxvirus: mCherry Reporter Primary qHTS; Potency, µM (highest dose often 36.5 µM), for inactives: top-dose activity change, negative = inhibition, most hits filed as inhibitors; actives 0.63% (n = 310,000); Vaccinia virus mCherry reporter infection, fluorescence; calls by dose curve; tested in A549 cells; note: potency is the fitted concentration of half-maximal effect; nearly all actives have a fitted effect of over 35% in size
Vaccinia Venus – qHTS for Stage-Specific Inhibitors of Vaccinia Orthopoxvirus: Venus Reporter Primary qHTS; Vaccinia virus Venus reporter expression, fluorescence; Potency, µM (doses to about 36.5 µM), for the others: at the highest dose activity change, negative = inhibition, usual class: inhibitors; actives 0.46% (n = 330,000); AID 720580, 2013; calls by dose curve; tested in A549 cells; note: potency is the fitted concentration of half-maximal effect; nearly all actives have a fitted effect of over 30% in size
Lassa entry inh – qHTS for Inhibitors of binding or entry into cells for Lassa Virus | actives 1.2% (n = 300,000) | Lassa virus pseudotype entry inhibition, cell reporter | AID 540256, 2011 | Potency, µM (series often up to 37.9 µM), without a hit: at the top dose activity change, negative = inhibition, actives largely listed as inhibitors; calls by dose curve; tested in HEK293 cells; note: potency is the fitted concentration of half-maximal effect; nearly all actives have a fitted effect of over 50% in size
* = called active by the depositor; i = inactive; ? = inconclusive; nt = not tested or not shown; ! = not active in a repeat; [ ] = another dose, or the depositor's remark. Shown are actives, neighbours in structure and some others; about 7.8% of the full set was active somewhere. % is set by controls: 0 for no effect and ±100 for the full control effect.

SMILES	MARV entry inh	HCMV inh	HCV inh	VACV mCherry inh	Vaccinia Venus	Lassa entry inh
O=[N+]([O-])c1cccc(/C=N/Nc2cc(N3CCOCC3)ncn2)c1	nt	-28.7	-1.2%	nt	nt	nt
Cc1ccc(-c2nn3c(C)nnc3s2)cc1NC(=O)c1ccc(-c2ccc(Cl)cc2Cl)o1	14.6µM*	-73.6*	?	nt	nt	?
COc1cc2c(cc1NC(=O)CCC(=O)O)oc1ccccc12	14.7%[46.1 µM]	-4.6	?	-6.4%	-7.6%	-3.4%[46.1 µM]
CCN(CC)CCCNc1nc(-c2ccccc2)nc2ccccc12	16.4µM*	?	10µM*	i	?	?
COC(=O)c1sccc1S(=O)(=O)N(CC(=O)Nc1ccccc1C)c1ccc(Cl)cc1	nt	-14.6	nt	-3.9%	2.9%	?
CCCC(c1nnnn1Cc1ccc(F)cc1)N1CCN(C2CCCCC2)CC1 (stereo not drawn)	8.91µM*	-12.3	-11.9%	nt	-2.5%	-5.9%
CCCn1nc(C(=O)Nc2cc(OCC)c(N3CCOCC3)cc2OCC)c2ccccc2c1=O	nt	-92.4*	-19.0%	nt	nt	nt
COc1ccc(C(CCNCc2ccc(OC(C)C)cc2)C(C)C)cc1 (stereo not drawn)	?	-79.0*	?	-13.6%	-14.3%	?
O=C(CCl)NN1C(=O)NC(c2ccccc2)(c2ccccc2)C1=O	?	-87.6*	?	?	?	?
CCOC(=O)/C(=C\c1ccccc1)C(=O)CCN1CCOCC1	12.0%	23.7	10µM*	i	-7.5%	-3.8%[46.1 µM]
Cc1cc(C)c(NC(=O)COc2ccc3c(C)cc(=O)oc3c2)c(C)c1	-3.7%[46.1 µM]	-19.1	nt	-7.3%	-9.7%	-6.7%[46.1 µM]
Cc1cc(C(=O)OCC(=O)N2CCN(C(=O)c3ccco3)CC2)c(C)n1-c1ccc(F)cc1	-8.5%	-23.7	-18.5%	-9.8%	-3.6%	?
COc1cc2c(cc1NC(=O)Cc1ccc(C)cc1)oc1ccccc12	?	-28.1	10µM*	nt	nt	8.9%
c1ccc(C2=NNC(=NCc3ccc4c(c3)OCO4)SC2)cc1	5.4%	-32.3	0.8%	-10.0%	-7.5%	-3.3%
CC(Nc1nc(-c2cccnc2)nc2ccccc12)c1ccc(F)cc1 (stereo not drawn)	?	-34.2	8.91µM*	?	-27.1%	-2.5%[46.1 µM]
COc1cccc(C2CC(=O)Nc3c2c(=O)nc2c(C)cccn32)c1OC (stereo not drawn)	nt	22.9	nt	-2.3%	4.2%	1.1%[46.1 µM]
COc1cc(C(=O)N2CCC(N3CCN(C)CC3)CC2)ccc1Nc1ncc2c(n1)N(C)c1ccccc1C(=O)N2C	nt	-72.7*	nt	nt	nt	nt
O=C(c1ccco1)N1CCCC(c2nc(-c3ccc(S(=O)(=O)NCc4ccccc4)cc3)no2)C1 (stereo not drawn)	?	-87.8*	?	-21.0%	?	?
CCCCNC(=S)NCc1ccc2[nH]c3c(c2c1)CCCC3	nt	-0.7	?	-23.4%	-21.3%	nt
CC(C)NC(=O)CSc1nc(-c2ccccc2)cs1	nt	111.8	-0.6%	i	-4.5%	nt
COc1cc(CNc2nc(C)c([N+](=O)[O-])c(C)c2C#N)cc(OC)c1OC	?	40.4	6.31µM*	-3.6%	-14.8%	?
O=C1COc2ccc(-c3csc(-c4ccc(F)cc4)n3)cc2N1	nt	nt	nt	-14.4%	-13.2%	nt
O=C(C[n+]1ccccc1Cl)c1ccc(Br)cc1	nt	nt	nt	-12.9%	-13.6%	nt
Cc1ccc(C(O)(c2ccc(C)c(C)c2)C2CN3CCC2CC3)cc1C (stereo not drawn)	nt	-97.3*	?	nt	nt	nt
CCCCn1c(N2CCC(Cc3ccccc3)CC2)nc2c1c(=O)[nH]c(=O)n2C	?	-28.2	35.5µM*	nt	?	?
CCOC(=O)[C@H]1[C@H]2COc3ccc(OC)cc3[C@@H]2N2C(=O)c3ccccc3NC(=O)[C@@]12C	nt	-80.0*	?	i	-18.4%	nt
COc1ccc(-n2c(=O)c3c4c(sc3n(Cc3ccccc3)c2=O)CN(C(C)=O)CC4)cc1OC	?	-24.6	nt	-11.3%	-17.5%	nt
Cc1cccc(N2CCN(C(=O)c3ccc(CS(=O)c4cccc(Cl)c4)o3)CC2)c1C (stereo not drawn)	nt	-86.9*	nt	-27.2%	-26.3%	?
Cc1nc2ccc(C(=O)N3CCOc4ccc(CN5CCOCC5)cc4C3)cc2nc1C	nt	nt	nt	-4.4%	13.7%	nt
O=C(O)C(Cc1ccccc1)N1CCS(=O)(=O)CC1 (stereo not drawn)	18.5%[46.1 µM]	?	2.3%	-0.2%	2.9%	-11.4%
